Assay outcomes: PubChem BioAssay, National Center for Advancing Translational Sciences (NCATS)
Hits are enriched below; roughly 19% of the tested compounds scored in any of these assays.
HT1080-NT tox = kills 2HG-producing HT-1080-NT fibrosarcoma cells; HT-1080-NT fibrosarcoma viability, CellTiter-Glo ATP luminescence, 48 h; Potency, µM (titrated, usually from 46.1 µM), for inactives: top-dose activity, negative = less viability, most hits filed as cytotoxic; 1.6% of 360,000 active; AID 686970;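 note: NT is the 2HG producing partner of a matched IDH1 knockdown line; 0% = DMSO-treated cells and -100% = media-only wells without cells; nearly all actives have a fitted effect of over 55% in size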
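Read-out is CellTiter-Glo luminescence after 10 minutes at room temperature, following 48 hours' compound treatment of HT-1080-NT cells (750 cells/well, RPMI, 5% FBS, 37 degrees C).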
KB-V1 cytotox = kills drug-selected multidrug resistant KB-V1 cells; KB-V1 MDR cells viability, CellTiter-Glo, 72 h; Potency, µM (doses to about 46.1 µM), usual class: cytotoxic; 3.4% of 400,000 active; AID 1347076; note: nearly all actives have a fitted effect of over 60% in size
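KB-V1, DMEM (no phenol red) + 10% FBS; cpd pin-transferred, titration series; 72 h, 37 degrees C; CellTiter-Glo, luminescence. Data normalized, curve-fit.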
DT40 TDP1 no CPT = qHTS for Inhibitors of human tyrosyl-DNA phosphodiesterase 1 (TDP1): qHTS in cells in absence of CPT; AID 686978, 2013; 15% of 420,000 active; Potency, µM (highest dose often 46.2 µM), inactives show at the top dose activity change, negative = growth inhibition, hits mostly inhibitors; DT40 Tdp1-/- hTDP1 cells, no CPT, ATP luminescence, 48 h; note: nearly all actives have a fitted effect of over 55% in size
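Luminescent ATP content (CellTiter-Glo) served as the growth readout. Knockout chicken DT40 cells expressing human TDP1 were exposed to compounds without camptothecin for a minimum 48 hr at 37 °C.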
TDP1 cell CPT = growth inhibition of DT40 Tdp1-/-;hTDP1 cells with camptothecin (screen for TDP1 inhibitors). chicken DT40 Tdp1-/-;hTDP1 cells + 20 nM CPT, ATP luminescence, 48 h. Potency, µM (top dose mostly 46.2 µM), for inactives: top-dose activity change, negative = growth inhibition, usual class: inhibitors. 12% of 420,000 active; note: nearly all actives have a fitted effect of over 55% in size
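Chicken DT40 Tdp1-/- cells complemented with human TDP1, 400 cells/well, exposed to compounds plus 20 nM camptothecin for at least 48 h at 37 C; viability read as ATP content by CellTiter-Glo luminescence.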
HT1080 IDH1KD tx = toxicity to HT-1080 IDH1 knockdown cells (counter line); 2% of 360,000 active; HT-1080 IDH1 knockdown viability, ATP luminescence, 48 h; AID 686971; Potency, µM (titrated, usually from 46.1 µM), inactives show at the top dose activity, negative = toxicity, hits mostly cytotoxic;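 note: 0% = DMSO wells and -100% = cell-free medium wells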
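Assay cells: HT-1080 with IDH1 knockdown, 750 per well, RPMI/5% FBS. Exposure: 48 h at 37 °C following 2 h pre-incubation. Read: CellTiter-Glo luminescence; fitted concentration-response, curve class assigned.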
KB-3-1 tox = kills parental KB-3-1 adenocarcinoma cells; AID 1347075; KB-3-1 viability, CellTiter-Glo ATP luminescence, 72 h; 1.4% of 400,000 active; Potency, µM (series often up to 46.1 µM), usual class: cytotoxic; note: nearly all actives have a fitted effect of over 60% in size
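Screening of KB-3-1 cells (DMEM, 10% FBS, phenol-red free) ran from lowest to highest compound concentration; after 72 h at 37 °C viability was read luminescently and curves fitted.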
Starred values were filed as active, the others as inactive. Calls come from the whole dose curve; as a rule, active = well fitted curve in the direction sought with a large enough effect; inconclusive = small, poorly fitted or top-dose-only effect, or another doubt; inactive = no such curve, though single readings can be large; an effect the other way counts as inactive or inconclusive. Unless noted, % is set by controls: 0 for no effect and ±100 for the full control effect; potency is the fitted concentration of half-maximal effect.

Screening COc1ccc(CCNC(=O)c2cc(C(=O)c3cc(Cl)ccc3O)cn(CCc3ccc(OC)cc3)c2=O)cc1 returned HT1080-NT tox -11%, KB-V1 cytotox 2.6µM*, DT40 TDP1 no CPT 10µM*, TDP1 cell CPT 10µM*, HT1080 IDH1KD tx 0% and KB-3-1 tox inactive.
For O=C(Nc1ccccc1N1CCCCC1)c1ccc(OC(F)F)cc1 the results were HT1080-NT tox -1%, KB-V1 cytotox inactive, DT40 TDP1 no CPT -10%, TDP1 cell CPT 0%, HT1080 IDH1KD tx -2% and KB-3-1 tox inactive.
For CCN(c1ccccc1)S(=O)(=O)c1ccc2c(c1)CCCN2C(C)=O the results were HT1080-NT tox 0%, KB-V1 cytotox inconclusive, DT40 TDP1 no CPT inconclusive, TDP1 cell CPT -27%, HT1080 IDH1KD tx 1% and KB-3-1 tox inactive.
Cc1ccc(CCNC(=O)CCn2nc(-c3ccc(Cl)cc3)ccc2=O)cc1 was read as KB-V1 cytotox inactive, DT40 TDP1 no CPT 23µM*, TDP1 cell CPT inconclusive and KB-3-1 tox inactive.
For N#Cc1c(NC(=S)NC(=O)c2ccccc2)sc2c1CCC2 the results were HT1080-NT tox 19%, KB-V1 cytotox inactive, DT40 TDP1 no CPT inconclusive, TDP1 cell CPT 18µM*, HT1080 IDH1KD tx 18% and KB-3-1 tox inactive.
For CCc1ccc(Nc2ncnc3c2cnn3-c2cc(Cl)ccc2C)cc1 the results were KB-V1 cytotox inconclusive, DT40 TDP1 no CPT -81%, TDP1 cell CPT inconclusive and KB-3-1 tox inactive.
Cc1ccc2cccc(NC(=O)COc3ccccc3[N+](=O)[O-])c2n1 was read as KB-V1 cytotox inactive, DT40 TDP1 no CPT -15%, TDP1 cell CPT -12% and KB-3-1 tox inactive.
Screening C[C@H]1COC(=O)[C@H](CC(=O)OC(C)(C)C)C/C=C\C[C@H](CC(=O)N(CCO)Cc2ccccc2)C(=O)N1 returned HT1080-NT tox 3%, KB-V1 cytotox inactive, DT40 TDP1 no CPT -10%, TDP1 cell CPT -10%, HT1080 IDH1KD tx 4% and KB-3-1 tox inactive.
O=C(/C=C/c1ccc2ccccc2n1)c1cc(Br)ccc1O was read as HT1080-NT tox -12%, KB-V1 cytotox inactive, DT40 TDP1 no CPT inconclusive, TDP1 cell CPT 12µM*, HT1080 IDH1KD tx 2% and KB-3-1 tox inactive.
Screening O=C(CN1C(=O)NC2(CCCc3ccccc32)C1=O)N1CCc2ccccc2C1 (configuration not stated) returned HT1080-NT tox -2%, KB-V1 cytotox inactive, DT40 TDP1 no CPT 21µM*, TDP1 cell CPT inconclusive, HT1080 IDH1KD tx -5% and KB-3-1 tox inactive.
CCOC(=O)c1c(C)sc2c1N(C(=O)CN(CC)CC)c1ccccc1S2 was read as HT1080-NT tox -3%, KB-V1 cytotox inactive, DT40 TDP1 no CPT 21µM*, TDP1 cell CPT inconclusive, HT1080 IDH1KD tx -3% and KB-3-1 tox inactive.
CSc1sc(C(=O)NNC(C)=O)c2c1C=CCC2 was read as HT1080-NT tox -2%, KB-V1 cytotox inactive, DT40 TDP1 no CPT inconclusive, TDP1 cell CPT -30%, HT1080 IDH1KD tx 8% and KB-3-1 tox inactive.
Screening CCC(C)c1ccc(NC(=S)NCCn2cc(Br)cn2)cc1 (configuration not stated) returned HT1080-NT tox -7%, KB-V1 cytotox inactive, DT40 TDP1 no CPT 15µM*, TDP1 cell CPT 21µM*, HT1080 IDH1KD tx -11% and KB-3-1 tox inactive.
Screening CC(=O)c1ccc2cc3c(cc2c1)OCO3 returned HT1080-NT tox -1%, KB-V1 cytotox inactive, DT40 TDP1 no CPT inconclusive, TDP1 cell CPT -10%, HT1080 IDH1KD tx 1% and KB-3-1 tox inactive.
`CC(=O)Nc1ccc(C(=O)N2CCCCC2c2cc(C(=O)NCc3cccnc3)no2)cc1` (configuration not stated) gave HT1080-NT tox 1%, KB-V1 cytotox inactive, DT40 TDP1 no CPT -2%, TDP1 cell CPT -2%, HT1080 IDH1KD tx 17% and KB-3-1 tox inactive.
For COc1ccccc1NC(=S)Nc1cccc2cnccc12 the results were HT1080-NT tox inconclusive, KB-V1 cytotox inconclusive, DT40 TDP1 no CPT 23µM*, TDP1 cell CPT 26µM*, HT1080 IDH1KD tx inconclusive and KB-3-1 tox inactive.
For CC(=O)Nc1ccc(CN(C)c2c(C)nc3ccc(C(=O)N(C)Cc4ccco4)cn23)cc1 the results were HT1080-NT tox 4%, KB-V1 cytotox inactive, DT40 TDP1 no CPT inconclusive, TDP1 cell CPT 16µM*, HT1080 IDH1KD tx -1% and KB-3-1 tox inactive.
For O=C(c1cccc(N2C(=O)C3C4C=CC(C4)C3C2=O)c1)N1CCN(c2ccc(F)cc2)CC1 (configuration not stated) the results were HT1080-NT tox 0%, KB-V1 cytotox inactive, DT40 TDP1 no CPT inconclusive, TDP1 cell CPT inconclusive, HT1080 IDH1KD tx 4% and KB-3-1 tox inactive.
Cc1cccc(-c2nc(SCCCOc3ccc(Cl)c(C)c3)n3[nH]c(=O)cc3n2)c1 was read as KB-V1 cytotox inactive, DT40 TDP1 no CPT inconclusive, TDP1 cell CPT inconclusive and KB-3-1 tox inactive.
Screening COc1cc2c(cc1OC)CN(C(=O)c1cc(C3CC3)nn1-c1ccccc1)CC2 returned HT1080-NT tox 0%, KB-V1 cytotox inactive, DT40 TDP1 no CPT inconclusive, TDP1 cell CPT 18µM*, HT1080 IDH1KD tx 3% and KB-3-1 tox inactive.
